Consider 13 molecules from PubChem BioAssay (NCI).

About 83,000 compounds went through this panel and 20% of them were active in at least one assay; those are over-represented in the sample as a whole.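 Treatment: one concentration, 48 hours, 96-well format. Scoring: percent growth, with anything below 10 considered active.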 Unmarked numbers belong to inactive results. Active and inactive are the calls of the source.

Test systems include SR leukemia; RPMI-8226 leukemia; OVCAR-8 ovarian; OVCAR-5 ovarian; OVCAR-4 ovarian; SK-OV-3 ovarian; IGROV1 ovarian; OVCAR-3 ovarian; HS 578T breast; NCI/ADR-RES ovarian.
Holding throughout (experiment): NCI-60 one-dose screen, 48 h (100 = growth as untreated, 0 = no growth, -100 = all killed)
Holding throughout (settings): 10 µM unless noted

In the case of `COc1ccc(OC)c(/C=C2\Oc3cc(OCCCN4CCCC4)ccc3C2=O)c1`, the growth is -22.8% (active) in the assay on SR leukemia; 77.7% in the assay on RPMI-8226 leukemia; 78.1% in the assay with OVCAR-8 ovarian; 82.1% in the assay on OVCAR-5 ovarian; 86.7% in the assay with OVCAR-4 ovarian; 110% with SK-OV-3 ovarian. Moreover, the growth with IGROV1 ovarian is 84.2%; with OVCAR-3 ovarian, 91%; with HS 578T breast, 80.8%; in the assay on NCI/ADR-RES ovarian, 80.3%.

On to `CC(=O)Oc1csc(N(C(C)=O)c2cc(C(=O)O)cc(C(=O)O)c2)n1`, for which the growth in the assay on SR leukemia is 114%; in the assay with RPMI-8226 leukemia, 43.3%; in the assay on OVCAR-8 ovarian, 104%; in the assay with OVCAR-5 ovarian, 101%; in the assay on OVCAR-4 ovarian, 90.4%; with SK-OV-3 ovarian, 111%. Moreover, the growth is 101% with IGROV1 ovarian, 105% in the assay on OVCAR-3 ovarian, 95.3% in the assay on HS 578T breast and 99.2% in the assay with NCI/ADR-RES ovarian.

Take `C[n+]1c(/C=C/c2c(O)ccc3ccccc23)ccc2ccccc21`: the growth with SR leukemia was -36.2% (active); with RPMI-8226 leukemia it was 3.79% (active); in the assay on OVCAR-8 ovarian, 21.3%; in the assay with OVCAR-5 ovarian, 77.3%; with OVCAR-4 ovarian it was 28.3%; with SK-OV-3 ovarian, 50.6%. The growth is 45.2% with IGROV1 ovarian, -20.5% (active) in the assay on OVCAR-3 ovarian, 55.7% in the assay on HS 578T breast and 25.2% in the assay on NCI/ADR-RES ovarian.

With `COc1cccc(/C=C2\Oc3cc(OCCCN4CCCC4)ccc3C2=O)c1OC`, the growth in the assay on SR leukemia is 70.8%; in the assay with RPMI-8226 leukemia, 88.6%; in the assay on OVCAR-8 ovarian, 94%; with OVCAR-5 ovarian, 94.9%; with OVCAR-4 ovarian, 99.9%; with SK-OV-3 ovarian, 110%. The growth is 96.1% with IGROV1 ovarian, 99% with OVCAR-3 ovarian, 93.9% in the assay with HS 578T breast and 97.3% in the assay on NCI/ADR-RES ovarian.

`C=CCn1c2ccccc2c2c3c(c4c5ccccc5n(CC=C)c4c21)C(=O)N(O)C3=O`: the growth in the assay with SR leukemia is 7.52% (active); with RPMI-8226 leukemia, 24.4%; in the assay with OVCAR-8 ovarian, 22.9%; with OVCAR-5 ovarian, 86.4%; with OVCAR-4 ovarian, 45.8%; in the assay on SK-OV-3 ovarian, 33.9%. The growth with IGROV1 ovarian was -15.6% (active); in the assay on OVCAR-3 ovarian it was 33.2%; in the assay on HS 578T breast it was 77.2%; in the assay with NCI/ADR-RES ovarian it was 2.91% (active).

Turning to `CCCCCCCCCCCCNC(=O)[C@H]1CSC(c2cc3ccccc3s2)N1` (stereo not given in full), the growth in the assay with SR leukemia is -34.6% (active); with RPMI-8226 leukemia, 18.7%; in the assay with OVCAR-8 ovarian it was -32.9% (active); in the assay on OVCAR-5 ovarian, 20.5%; in the assay with OVCAR-4 ovarian, -68.5% (active); in the assay with SK-OV-3 ovarian, -30.1% (active). The growth in the assay on IGROV1 ovarian was -63.2% (active); with OVCAR-3 ovarian, -61.3% (active); in the assay with HS 578T breast, -41.4% (active); in the assay on NCI/ADR-RES ovarian, -18.1% (active).

Turning to `COc1cc2c(cc1OCCCN1CCN(CCCn3c4ccccc4c4ccccc43)CC1)N=C[C@@H]1CCCN1C2=O`, the growth was -34.7% (active) in the assay on SR leukemia; -57.4% (active) with RPMI-8226 leukemia; -6.46% (active) in the assay on OVCAR-8 ovarian; 3.88% (active) with OVCAR-5 ovarian; -39.5% (active) in the assay on OVCAR-4 ovarian; -80.5% (active) in the assay on SK-OV-3 ovarian. For the same molecule, the growth in the assay on IGROV1 ovarian is -64.6% (active); in the assay with OVCAR-3 ovarian, -91.1% (active); in the assay on HS 578T breast, -54.5% (active); in the assay with NCI/ADR-RES ovarian it was 1.66% (active).

Regarding `O=c1[nH]c(NCc2ccccc2)nc2nc(Nc3ccc(NC(=S)Nc4ccccc4)cc3)nc(-c3ccc(O)cc3O)c12`, the growth in the assay with SR leukemia was 67.5%; in the assay with RPMI-8226 leukemia it was 90.8%; in the assay on OVCAR-8 ovarian, 87.4%; in the assay with OVCAR-5 ovarian, 111%; with OVCAR-4 ovarian, 114%; in the assay with SK-OV-3 ovarian it was 97.9%. Moreover, the growth is 70.3% in the assay on IGROV1 ovarian, 111% with OVCAR-3 ovarian, 88.1% with HS 578T breast and 106% in the assay on NCI/ADR-RES ovarian.

For the molecule `O=[N+]([O-])c1cc(S(=O)(=O)Oc2ccccc2)ccc1Cl`, the growth in the assay with SR leukemia is 1.34% (active); in the assay with RPMI-8226 leukemia, 17%; with OVCAR-8 ovarian, 40.7%; in the assay on OVCAR-5 ovarian, 66.8%; with OVCAR-4 ovarian it was -28.4% (active); with SK-OV-3 ovarian it was 102%. The growth in the assay with IGROV1 ovarian is -78.2% (active); in the assay with OVCAR-3 ovarian, -94.7% (active); in the assay with HS 578T breast, -7.12% (active); with NCI/ADR-RES ovarian it was 46.6%.

In the case of `O=[N+]([O-])c1cccc(-c2nc3sccn3c2-c2ccnc(NCCCNS(=O)(=O)c3ccc(Cl)cc3)n2)c1`, the growth was 60.7% in the assay on SR leukemia; 16.2% in the assay with RPMI-8226 leukemia; 20% in the assay with OVCAR-8 ovarian; 112% in the assay on OVCAR-5 ovarian; 17.5% with OVCAR-4 ovarian; 96.5% in the assay with SK-OV-3 ovarian. Also, the growth is 43.3% in the assay on IGROV1 ovarian, 44.5% in the assay on OVCAR-3 ovarian, 81.2% in the assay on HS 578T breast and 12.6% in the assay with NCI/ADR-RES ovarian.

For `CC(C)CSc1nc(NN)c(C#N)c(-c2ccc(F)cc2)n1`, the growth in the assay on SR leukemia was 74.8%; with RPMI-8226 leukemia it was 61.2%; in the assay with OVCAR-8 ovarian, 72%; with OVCAR-5 ovarian it was 89.4%; in the assay with OVCAR-4 ovarian, 57.8%; in the assay with SK-OV-3 ovarian, 60.9%. The growth in the assay on IGROV1 ovarian was 72.5%; with OVCAR-3 ovarian, 59.1%; with HS 578T breast, 78.3%; in the assay on NCI/ADR-RES ovarian it was 50.8%.

As for `CCOC(=O)c1ccc(NC(=O)N2CC(C)OC(C)C2)cc1` (stereo not given), the growth with SR leukemia was 98.7%; with RPMI-8226 leukemia, 63.1%; in the assay on OVCAR-8 ovarian, 101%; with OVCAR-5 ovarian, 94%; with OVCAR-4 ovarian it was 96.8%; with SK-OV-3 ovarian, 99.5%. The growth in the assay with IGROV1 ovarian is 73.6%; with OVCAR-3 ovarian, 109%; with HS 578T breast, 101%; in the assay with NCI/ADR-RES ovarian it was 100%.

With `COc1ccc(Nc2ncccc2C(=O)NCc2cn(Cc3cccc(Oc4ccccc4)c3)nn2)cc1`, the growth was 30.8% in the assay with SR leukemia; 55.4% in the assay on RPMI-8226 leukemia; 65.6% with OVCAR-8 ovarian; 75.2% in the assay with OVCAR-5 ovarian; 71.1% with OVCAR-4 ovarian; 36.8% in the assay with SK-OV-3 ovarian. The growth in the assay on IGROV1 ovarian was 53.5%; with OVCAR-3 ovarian, -4.73% (active); with HS 578T breast, 48.7%; in the assay with NCI/ADR-RES ovarian, 16.3%.
